# Screens: PubChem BioAssay, National Center for Advancing Translational Sciences (NCATS)
# Only some compounds are listed: those with a hit (about 19% of all), similar ones and a draw of the others.
# DT40 TDP1 CPT: growth inhibition of DT40 Tdp1-/-;hTDP1 cells with camptothecin (screen for TDP1 inhibitors). Potency, µM (top dose mostly 46.2 µM), most hits filed as inhibitors. chicken DT40 Tdp1-/-;hTDP1 cells + 20 nM CPT, ATP luminescence, 48 h. 12% of 420,000 active; further: nearly all actives have a fitted effect of over 55% in size
#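 Chicken DT40 Tdp1-/- cells complemented with human TDP1, 400 cells/well, exposed to compounds plus 20 nM camptothecin for at least 48 h at 37 C; viability read as ATP content by CellTiter-Glo luminescence.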
# HT1080 IDH1KD tx: HT-1080 IDH1 knockdown cell toxicity (counter line); HT-1080 IDH1 knockdown viability, ATP luminescence, 48 h; Potency, µM (titrated, usually from 46.1 µM), most hits filed as cytotoxic; 2% of 360,000 active; AID 686971
#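 IDH1KD HT-1080 cells, 750/well, RPMI + 5% FBS; compound pinned after 2 h settling; 48 h, 37 °C; CellTiter-Glo luminescence; % activity normalised to DMSO and no-cell wells; curves fitted, classed by r2 and efficacy.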
# HT1080-NT tox: kills 2HG-producing HT-1080-NT fibrosarcoma cells; 1.6% of 360,000 active; HT-1080-NT fibrosarcoma viability, CellTiter-Glo ATP luminescence, 48 h; Potency, µM (series often up to 46.1 µM), usual class: cytotoxic;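 further: NT is the 2HG producing partner of a matched IDH1 knockdown line; nearly all actives have a fitted effect of over 55% in size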
#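 Viability by CellTiter-Glo luminescence after 48 h compound exposure at 37C of HT-1080-NT cells (750/well, RPMI, 5% FBS). % activity scaled between DMSO wells and medium-only wells, then curve-fitted and categorized by curve class.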
# KB-V1 MDR tox: KB-V1 MDR subline cytotoxicity; Potency, µM (top dose mostly 46.1 µM), usual class: cytotoxic; KB-V1 MDR cells viability, CellTiter-Glo, 72 h; AID 1347076; 3.4% of 400,000 active; further: nearly all actives have a fitted effect of over 60% in size
#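 KB-V1, DMEM (no phenol red) + 10% FBS; cpd pin-transferred, titration series; 72 h, 37 degrees C; CellTiter-Glo, luminescence. Data normalized, curve-fit.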
# KB-3-1 cytotox: KB-3-1 parental cell cytotoxicity; KB-3-1 viability, CellTiter-Glo ATP luminescence, 72 h; 1.4% of 400,000 active; Potency, µM (top dose mostly 46.1 µM), usual class: cytotoxic; AID 1347075; further: nearly all actives have a fitted effect of over 60% in size
#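 Cells are dispensed, compounds pinned in, plates held at 37 °C for 72 h, then CellTiter-Glo is added and luminescence read after 10 minutes. Cell line: parental KB-3-1 in phenol-red-free DMEM, 10% FBS.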
# TDP1 cell noCPT: qHTS for Inhibitors of human tyrosyl-DNA phosphodiesterase 1 (TDP1): qHTS in cells in absence of CPT; Potency, µM (doses to about 46.2 µM), hits mostly inhibitors; AID 686978, 2013; DT40 Tdp1-/- hTDP1 cells, no CPT, ATP luminescence, 48 h; 15% of 420,000 active; further: nearly all actives have a fitted effect of over 55% in size
#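 Chicken DT40 Tdp1-/- cells stably complemented with human TDP1 were seeded at 400 cells/well with DMSO in place of 20 nM camptothecin. After compound pinning, cells grew at least 48 hr at 37 °C; viability read by CellTiter-Glo luminescence.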
# A number is an active result; n = inactive; u = inconclusive; x = no result given; ! = a repeat was not active; [ ] = remark or other dose. The call rests on the fitted dose curve; in most records, active means well fitted curve in the direction sought with a large enough effect; inconclusive means small, poorly fitted or top-dose-only effect, or another doubt; inactive means no such curve, though single readings can be large; an effect the other way counts as inactive or inconclusive.
SMILES,DT40 TDP1 CPT,HT1080 IDH1KD tx,HT1080-NT tox,KB-V1 MDR tox,KB-3-1 cytotox,TDP1 cell noCPT
COc1ccccc1OCCNC(=O)c1ccc(S(=O)(=O)N(C)C)cc1,n,n,n,n,n,n
COc1cc(-c2noc(C)c2C#Cc2ccsc2)cc(OC)c1OC,0.71µM!,0.52µM,u,3.3µM!,u,0.92µM
Cc1csc2nc(COC(=O)c3ccc(NC(=O)c4ccccc4Br)cc3)cc(=O)n12,20.6µM,x,x,x,x,18.4µM
C[C@@H]1CN([C@@H](C)CO)S(=O)(=O)c2ccc(Br)cc2O[C@H]1CN(C)C(=O)Cc1cccnc1,n,n,n,n,n,n
COc1ccc(CNC(=O)CS(=O)(=O)c2cccc3nsnc23)cc1,n,x,x,n,n,n
CC(Sc1nnc(CN2CCCC2)n1Cc1ccccc1)C(=O)Nc1ccc(F)cc1Cl (centres undefined),18µM,n,n,n,n,26µM
Cc1cccc(NC(=O)C(=O)NCC(c2cccnc2)N2CCc3ccccc3C2)c1C (centres undefined),16.4µM,x,x,n,u,16.4µM
CC12CCC3c4ccccc4CCC3(CO1)C2 (centres undefined),u,n,n,n,n,u
CC(=O)N1CCN(c2ccc(NCc3ccc(F)cc3)cc2)CC1,n,n,n,n,n,n
COc1cc(CN2CCCC(N3CCN(c4ccccc4C)CC3)C2)ccc1O (centres undefined),13µM,u,n,u,n,u
COC(=O)c1c(-c2cccnc2)csc1NC(=O)c1cc(C)on1,u,n,n,n,n,16µM
COc1cc(OC)c(N(C)S(=O)(=O)c2cccc(C(=O)NCc3cccs3)c2)cc1Cl,u,n,n,n,n,u
COc1ccc(N(CC(=O)Nc2cccc(N(C)S(C)(=O)=O)c2)S(=O)(=O)c2ccc(F)cc2)cc1,16.4µM,n,n,u,n,u
CC(C)(C)C(=O)NNC(=O)c1cc2sccc2s1,n,n,n,n,u,n
CC1=C(C)CC(C(=O)NCc2ccc3c(c2)OCO3)C(C(=O)O)C1 (centres undefined),n,n,n[9.24 µM],u,n,u
COc1ccccc1Nc1cc2cc(Br)ccc2c(=O)[nH]1,2.59µM,u,n,u,7.31µM,5.17µM
Cc1ccccc1CSCC1Nc2ccc(C(=O)NCCc3ccccc3)cc2NC1=O (centres undefined),u,n,n,n,n,u
COc1cccc(C(=O)Nc2cccc(-c3cn4c(C)csc4n3)c2)c1OC,18.4µM,x,x,n,n,16.4µM
Cc1cc(-c2nc(C)c(C(=O)NN)s2)no1,n,u,u,n,n,n
CC(=O)Nc1ccc(NC(=O)CSc2nnc(-c3cccs3)n2N)cc1,n,n,n,n,n,n
COc1cccc(CNc2nc3cc(-c4ccccc4C)sc3c(=O)n2C)c1OC,15µM,u,u,n,u,23µM
CCc1ccccc1NC(=O)Nc1nnc(N(CC)c2ccccc2)s1,u,x,x,n,n,u
CC(C)Cc1nc2sc3c(=O)[nH]cnc3c2c2c1CCCC2,n,n,n,n,u,n
CC(C)C[C@H]1COc2cc(N3CCN(Cc4ccccc4F)CC3)ccc2S(=O)(=O)N1,u,n,n,n,u,u
